Compound activity deposited in PubChem by several laboratories.
Most compounds without a hit are left out; they make up all but 3.8% or so of the library.
PAFAH2 FP inh – PAFAH2 (human) inhibition; recombinant PAFAH2, FP-rhodamine activity probe, fluorescence polarization; 0.99% of 340,000 active; inhibition, % at 3.39 µM; Q99487;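 active = inhibition above the mean over all tested compounds plus 3 SD, cut at about 30% in these data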;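 also: inhibitors block probe labeling of enzyme so polarization drops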
PfM18AAP inh-1 – blocks P. falciparum M18 aspartyl aminopeptidase; recombinant PfM18AAP, H-Glu-NHMec fluorogenic cleavage; inhibition, % at 7.35 µM; 1.2% of 290,000 active; AID 1822;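 active = inhibition above the campaign mean inhibition over all tested compounds plus 3 SD, cut at about 28% in these data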
pPAFAH FP inh – inhibitors of human plasma PAF acetylhydrolase (pPAFAH); inhibition, % at 3.39 µM; recombinant pPAFAH, FP-rhodamine probe fluorescence polarization; Q13093; AID 463082; 1.5% of 330,000 active;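 active = inhibition above the mean inhibition across the screen plus 3 SD, cut at about 25% in these data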;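 also: inhibitors block binding of the rhodamine activity-based probe so polarization drops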
PAFAH1B3 FP inh – PAFAH1B3 (human) inhibition | Q15102 | recombinant PAFAH1B3, FP-rhodamine probe, fluorescence polarization | inhibition, % at 3.39 µM | 0.28% of 340,000 active;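 active = inhibition above the screen-wide average of all tested compounds plus 3 SD, cut at about 25% in these data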
Target sequence (Q15102 whole entry, looked up): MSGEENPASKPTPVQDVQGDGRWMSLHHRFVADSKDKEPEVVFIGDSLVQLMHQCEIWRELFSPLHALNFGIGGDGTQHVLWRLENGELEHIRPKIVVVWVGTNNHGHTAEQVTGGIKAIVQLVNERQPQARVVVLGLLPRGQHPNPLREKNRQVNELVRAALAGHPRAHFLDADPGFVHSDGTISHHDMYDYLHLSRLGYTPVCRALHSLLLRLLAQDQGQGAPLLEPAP
DSG3 Ab inh – inhibitors of pemphigus antibody binding to human desmoglein-3; P32926; DSG3-coupled beads, scFv-anti-DSG3-GFP binding, flow cytometry; hits give low values; binding (percent of control), % at 10 µM; 0.48% of 310,000 active;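 active = binding more than 3 SD below its plate's average and above zero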;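 also: hits lower antibody fragment binding to DSG3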
PAFAH1B2 FP inh – blocks human PAF acetylhydrolase 1b catalytic subunit 2; P68402; recombinant PAFAH1B2, FP-rhodamine activity probe, fluorescence polarization; inhibition, % at 3.39 µM; 1.2% of 340,000 active;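 active = inhibition above the mean of all tested compounds plus 3 SD, cut at about 24% in these data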
Target sequence (P68402 whole entry, looked up): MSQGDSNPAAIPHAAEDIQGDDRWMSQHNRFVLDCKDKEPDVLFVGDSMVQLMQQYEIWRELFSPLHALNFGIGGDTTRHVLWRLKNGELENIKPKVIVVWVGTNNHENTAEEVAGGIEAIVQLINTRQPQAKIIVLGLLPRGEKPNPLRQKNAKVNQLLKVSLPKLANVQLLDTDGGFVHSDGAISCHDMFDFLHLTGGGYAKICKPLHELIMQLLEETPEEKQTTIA
PfM18AAP inh-2 – PfM18AAP inhibition, confirmation. shares compounds with PfM18AAP inh-1. recombinant PfM18AAP, H-Glu-NHMec fluorogenic cleavage. inhibition, % at 7.35 µM. 28% of 2,400 active;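 active = mean inhibition over replicate wells above the hit cutoff set for the earlier primary screen, cut at about 29% in these data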
CTSL1 confirm – counter-screen for PFM18AAP inhibitors: confirmation of human cathepsin L inhibitors | shares compounds with PfM18AAP inh-1 | 2,400 tested, under 10 active | purified cathepsin L1, Z-Leu-Arg-MCA fluorescence | inhibition, % at 5.96 µM;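 active = average inhibition across replicates above the hit cutoff set in the earlier primary screen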
Numbers stand for hits.

Cc1cccc(NC(=S)NC2CCCC2)n1 was read as PAFAH2 FP inh inactive, PfM18AAP inh-1 44, pPAFAH FP inh inactive, PAFAH1B3 FP inh inactive, DSG3 Ab inh inactive, PAFAH1B2 FP inh inactive, PfM18AAP inh-2 inactive and CTSL1 confirm inactive.
CCc1nnc(N/N=C/c2cc(C)c(C)cc2C)n1N was read as PAFAH2 FP inh inactive, PfM18AAP inh-1 40.0, PAFAH1B3 FP inh inactive, DSG3 Ab inh inactive, PAFAH1B2 FP inh inactive, PfM18AAP inh-2 inactive and CTSL1 confirm inactive.
`COc1ccc(/C=N/Nc2nc(-c3cccnc3)nc3ccccc23)cc1OC` gave PAFAH2 FP inh inactive, PfM18AAP inh-1 inactive, pPAFAH FP inh inactive, PAFAH1B3 FP inh inactive, DSG3 Ab inh inactive and PAFAH1B2 FP inh inactive.
For CCOc1ccccc1NC(=S)Nn1cnnc1 the results were PAFAH2 FP inh inactive, PfM18AAP inh-1 74, pPAFAH FP inh inactive, PAFAH1B3 FP inh inactive, DSG3 Ab inh inactive, PAFAH1B2 FP inh inactive, PfM18AAP inh-2 56 and CTSL1 confirm inactive.
`c1ccc2c(c1)Nc1nccnc1S2` gave PAFAH2 FP inh inactive, PfM18AAP inh-1 36, pPAFAH FP inh inactive, PAFAH1B3 FP inh inactive, DSG3 Ab inh inactive, PAFAH1B2 FP inh inactive, PfM18AAP inh-2 inactive and CTSL1 confirm inactive.
For O=C(CSc1ncn[nH]1)N1N=C2/C(=C/c3ccco3)CCCC2C1c1ccco1 (centres undefined) the results were PAFAH2 FP inh inactive, PfM18AAP inh-1 36, pPAFAH FP inh inactive, PAFAH1B3 FP inh inactive, DSG3 Ab inh inactive, PAFAH1B2 FP inh inactive, PfM18AAP inh-2 inactive and CTSL1 confirm inactive.
`COc1ccc(-n2nc(C(=O)NCC(=O)NCCCN3CC(C)CC(C)C3)c3ccccc3c2=O)cc1OC` (centres undefined) gave PAFAH2 FP inh inactive, PfM18AAP inh-1 inactive, pPAFAH FP inh inactive, PAFAH1B3 FP inh inactive and PAFAH1B2 FP inh inactive.
`COc1ccc(NC(=O)CN(C)C(=O)c2ccc(S(=O)(=O)Nc3ccccc3C)cc2)cc1` gave PAFAH2 FP inh inactive, PAFAH1B3 FP inh inactive, DSG3 Ab inh inactive and PAFAH1B2 FP inh inactive.
`Clc1ccc(-n2cccc2/C=N/n2cnnc2)cc1` gave PAFAH2 FP inh inactive, PfM18AAP inh-1 41, pPAFAH FP inh inactive, PAFAH1B3 FP inh inactive, PAFAH1B2 FP inh inactive, PfM18AAP inh-2 inactive and CTSL1 confirm inactive.
O=C(c1cc2ccccc2oc1=O)N(Cc1ccccc1)CC1CCCO1 (centres undefined) was read as PAFAH2 FP inh inactive, PfM18AAP inh-1 inactive, pPAFAH FP inh inactive, PAFAH1B3 FP inh inactive, DSG3 Ab inh inactive and PAFAH1B2 FP inh inactive.
CCCCCCCCC1CC(C(=O)Nc2ccccc2)C(=O)O1 (centres undefined) was read as PAFAH2 FP inh inactive, pPAFAH FP inh inactive, PAFAH1B3 FP inh inactive, DSG3 Ab inh inactive and PAFAH1B2 FP inh inactive.
`CN(CC(=O)Nc1ccccc1Cl)C(=O)CSc1nncn1C` gave PAFAH2 FP inh inactive, pPAFAH FP inh inactive, PAFAH1B3 FP inh inactive, DSG3 Ab inh inactive and PAFAH1B2 FP inh inactive.
For CN(C)c1ccc(C(=S)N2CCN(c3ccc([N+](=O)[O-])cc3)CC2)cc1 the results were PAFAH2 FP inh inactive, PfM18AAP inh-1 46.5, pPAFAH FP inh inactive, PAFAH1B3 FP inh inactive, DSG3 Ab inh inactive, PAFAH1B2 FP inh inactive, PfM18AAP inh-2 inactive and CTSL1 confirm inactive.
For O=C(c1ccccc1NS(=O)(=O)c1ccc(F)cc1)N1CCCCC1 the results were PAFAH2 FP inh inactive, PfM18AAP inh-1 inactive, pPAFAH FP inh inactive, PAFAH1B3 FP inh inactive, DSG3 Ab inh inactive and PAFAH1B2 FP inh inactive.
NC(=S)NNC(=S)Nc1ccccc1 was read as PAFAH2 FP inh inactive, PfM18AAP inh-1 42, pPAFAH FP inh inactive, PAFAH1B3 FP inh inactive, DSG3 Ab inh inactive, PAFAH1B2 FP inh inactive, PfM18AAP inh-2 inactive and CTSL1 confirm inactive.
For CC(=O)ONC(=Nc1ccccc1)c1nonc1N the results were PAFAH2 FP inh inactive, PfM18AAP inh-1 36.0, pPAFAH FP inh inactive, PAFAH1B3 FP inh inactive, PAFAH1B2 FP inh inactive, PfM18AAP inh-2 inactive and CTSL1 confirm inactive.
`COc1cccc2c(N/N=C/c3ccc(O)c(O)c3)cc(C)nc12` gave PAFAH2 FP inh inactive, PfM18AAP inh-1 56, pPAFAH FP inh inactive, PAFAH1B3 FP inh inactive, DSG3 Ab inh inactive, PAFAH1B2 FP inh inactive, PfM18AAP inh-2 32 and CTSL1 confirm inactive.
`COc1ccc(OCC(=O)NNC(=O)c2ccc3c(=O)n4c(nc3c2)CCC4)cc1` gave PAFAH2 FP inh inactive, PfM18AAP inh-1 inactive, pPAFAH FP inh inactive, PAFAH1B3 FP inh inactive, DSG3 Ab inh inactive and PAFAH1B2 FP inh inactive.
`COc1cc([N+](=O)[O-])ccc1NC(=O)Nn1cnnc1` gave PAFAH2 FP inh inactive, PfM18AAP inh-1 84, pPAFAH FP inh inactive, PAFAH1B3 FP inh inactive, DSG3 Ab inh inactive, PAFAH1B2 FP inh inactive, PfM18AAP inh-2 81 and CTSL1 confirm inactive.
`CN(CC(=O)Nn1cnnc1)S(=O)(=O)c1ccccc1` gave PAFAH2 FP inh inactive, PfM18AAP inh-1 32.3, pPAFAH FP inh inactive, PAFAH1B3 FP inh inactive, DSG3 Ab inh inactive, PAFAH1B2 FP inh inactive, PfM18AAP inh-2 inactive and CTSL1 confirm inactive.
C[C@@H]1CN([C@H](C)CO)C(=O)CCCn2cc(nn2)CO[C@H]1CN(C)C(=O)Nc1ccccc1C(F)(F)F was read as DSG3 Ab inh inactive.
CCN(CC)CCN1CNC(=S)NC1 was read as DSG3 Ab inh inactive.
CCN1CCN(C(=S)c2ccc(OCC(=O)NCc3ccccc3)cc2)CC1 was read as PAFAH2 FP inh inactive, PfM18AAP inh-1 39, pPAFAH FP inh inactive, PAFAH1B3 FP inh inactive, DSG3 Ab inh inactive, PAFAH1B2 FP inh inactive, PfM18AAP inh-2 inactive and CTSL1 confirm inactive.
For Cc1ccc(S(=O)(=O)Nc2ccc(O)c(Sc3ncn[nH]3)c2)cc1 the results were PAFAH2 FP inh inactive, PfM18AAP inh-1 56, pPAFAH FP inh inactive, PAFAH1B3 FP inh inactive, DSG3 Ab inh inactive, PAFAH1B2 FP inh inactive, PfM18AAP inh-2 inactive and CTSL1 confirm inactive.
COc1cc([N+](=O)[O-])ccc1NC(=O)/C=C\C(=O)O was read as PAFAH2 FP inh inactive, PfM18AAP inh-1 inactive, pPAFAH FP inh inactive, PAFAH1B3 FP inh inactive, DSG3 Ab inh inactive and PAFAH1B2 FP inh inactive.
`CC1CC(C)CN(c2ccc(-n3cnnn3)cc2[N+](=O)[O-])C1` (centres undefined) gave PAFAH2 FP inh inactive, PfM18AAP inh-1 inactive, pPAFAH FP inh inactive, PAFAH1B3 FP inh inactive, DSG3 Ab inh inactive and PAFAH1B2 FP inh inactive.
